Laboratory results reported in PubChem BioAssay (NCI).
Compounds without any hit were thinned out: in the full panel of roughly 79,000, 15% have a hit. Activity calls are given as the source filed them. Cut-off read from the data, not from the text of the source: active = growth inhibition above about 70%; inactive = the rest. Where a SMILES comes first, the peptide text is derived from it. [ ]: non-standard residue; d: D form. The star is where a group is joined. mTyr = N[CH](Cc1cccc(O)c1)C(=O)O; Cbz = O=C(OCc1ccccc1)*; OBn = c1ccc(CO*)cc1

experiment: NCI Yeast Anticancer Drug Screen. Data for the mlh1 rad18 strain (AID 175); conditions: S. cerevisiae mlh1 rad18 strain growth inhibition; at 50.0 µM (retest, dose inferred, filed as 5.0); active compounds read high
Summary of the method: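 Yeast w/ defined DNA-repair lesions; compound exposure; growth vs vehicle controls → % inhibition.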

SMILES	growth inhibition
CC(/C=N/NS(=O)(=O)c1ccc(C)cc1)=C(c1ccccc1)c1ccccc1	94% (active)
CCOC(=O)Cc1cc(=O)oc2c(CN3CCN(c4ccc(C)cc4)CC3)c(O)ccc12	81% (active)
Clc1ccc(/C=N\Nc2c3ccccc3nc3ccccc23)cc1Cl	57% (inactive)
CNC(=O)c1cc(NC(=O)c2ccc(C(=O)Nc3cc(C(=O)NC)cc(C4=NCCN4)c3)cc2)cc(C2=NCCN2)c1	-19% (inactive)
O=P1(O)c2ccccc2CS(=O)(=O)Cc2ccccc21	43% (inactive)
CC1=C(C(=O)NCc2ccccc2)C(c2ccccc2[N+](=O)[O-])C(C(=O)NCc2ccccc2)=C(C)N1	4% (inactive)
Oc1ccc(C2CCCCC2)cc1	40% (inactive)
CCN(CC)CCOc1cccc2c1C(=O)c1c(O)cccc1C2=O	79% (active)
CCN(CC)C1Oc2cc3c(cc2C(c2ccc(OC)cc2)C1C)OCO3 (stereo not given)	97% (active)
COc1ccc(C2C3CCCC(C(c4ccc(OC)cc4)N2C)C32NC(=O)NC2=O)cc1 (stereo not given)	95% (active)
Clc1ccc(SSc2ccc(Cl)cn2)nc1	92% (active)
CN=c1sc2c(n1C)C(=O)c1ccccc1C2=O	54% (inactive)
O=C(Nc1cccc(Cl)c1)OCCOC(=O)Nc1cccc(Cl)c1	98% (active)
O=[N+]([O-])c1ccc2c(c1)Cc1cc(Cl)ccc1-2	5% (inactive)
Cc1c(-c2ccccc2)ccnc1/C=N/NC(=S)NCCc1ccccc1	80% (active)
O=C(O)CCC(=O)NCCNC(=O)CC(=O)O	-107% (inactive)
Cc1cc2c(cc1S(=O)(=O)O)C1C(C3C2C2(Cl)C(Cl)=C(Cl)C3(Cl)C2(Cl)Cl)C2(Cl)C(Cl)=C(Cl)C1(Cl)C2(Cl)Cl (stereo not given)	87% (active)
O=C1/C(=C/c2ccccc2)CNC/C1=C\c1ccccc1	98% (active)
Cc1ccc2c(c1)-c1cc(C)ccc1C2(O)c1ccccc1	95% (active)
CCCc1cc2c(cc1COc1ccccc1C(=O)O)OCO2	58% (inactive)

SMILES	growth inhibition
O=C1OC(c2ccc3c(c2)OCO3)Sc2ccccc21 (stereo not given)	27% (inactive)
Cc1cc(NC(=S)SCc2ccc(Cl)cc2)ccc1F	89% (active)
NC(=O)CC1CCC(c2ccccc2)CC1 (stereo not given)	-31% (inactive)
[O-]c1c2cc(-[n+]3c(-c4ccccc4)cc(-c4ccccc4)cc3-c3ccccc3)cc1CO[C@@H](c1ccccc1)[C@H](c1ccccc1)OCc1cccc(n1)CO[C@@H](c1ccccc1)[C@H](c1ccccc1)OC2	97% (active)
OCCN(CCO)c1cc(/C=C/c2ccnc3ccccc23)nc2ccccc12	35% (inactive)
COC(=O)C(Cc1cccc(O)c1)NC(=O)C(CC(=O)OCc1ccccc1)NC(=O)OCc1ccccc1 (stereo not given) (Cbz-Asp(OBn)-[mTyr]-OMe; configuration not given here)	75% (active)
COc1cc[c]([Sn]([c]2ccc(OC)cc2)([c]2ccc(OC)cc2)[c]2ccc(OC)cc2)cc1	-14% (inactive)
COC(=O)CCCCCOS(=O)(=O)c1ccc(C)cc1	-8% (inactive)
O=S(=O)(C#Cc1ccccc1)c1ccccc1	99% (active)
N#CC1(C#N)C(C#N)(C#N)C12CCCCCC2	98% (active)
CCOC(=O)/C(C)=N/Nc1cc(Cl)ccc1O	63% (inactive)
N/C(CC(=O)NOC(=O)c1ccccc1)=N/OC(=O)c1ccccc1	99% (active)
C/C(=N\NC(=S)N1CCC(C)CC1)c1ncccn1	99% (active)
Cc1ccc(S(=O)(=O)OCC(/C=N/NC(N)=O)OCOC(C)/C=N/NC(N)=O)cc1 (stereo not given)	-3% (inactive)
CN1COc2c(Cl)cc(Cl)cc2C1	86% (active)
c1ccc2cc3c(cc2c1)Nc1c2ccccc2nc2cccc-3c12	71% (active)
CCCCN(CCCC)S(=O)(=O)c1ccccc1	17% (inactive)
Cc1cccc(N2C(c3ccccc3)c3ccc(C)cc3NS2=O)c1 (stereo not given)	-7% (inactive)
CN(C)c1ccc(/C=N/c2nc(-c3ccccc3)cs2)cc1	95% (active)
O=C1c2ccccc2-c2nc3ncccc3cc21	88% (active)

same assay, conditions: S. cerevisiae mlh1 rad18 strain growth inhibition; at 50.0 µM; active compounds read high

SMILES	growth inhibition
CC(/C=N/NS(=O)(=O)c1ccc(C)cc1)=C(c1ccccc1)c1ccccc1	85% (active)
CCOC(=O)Cc1cc(=O)oc2c(CN3CCN(c4ccc(C)cc4)CC3)c(O)ccc12	78.8% (active)
Clc1ccc(/C=N\Nc2c3ccccc3nc3ccccc23)cc1Cl	61.8% (inactive)
CNC(=O)c1cc(NC(=O)c2ccc(C(=O)Nc3cc(C(=O)NC)cc(C4=NCCN4)c3)cc2)cc(C2=NCCN2)c1	98.6% (active)
O=P1(O)c2ccccc2CS(=O)(=O)Cc2ccccc21	-42.8% (inactive)
CC1=C(C(=O)NCc2ccccc2)C(c2ccccc2[N+](=O)[O-])C(C(=O)NCc2ccccc2)=C(C)N1	77.6% (active)
Oc1ccc(C2CCCCC2)cc1	93.8% (active)
CCN(CC)CCOc1cccc2c1C(=O)c1c(O)cccc1C2=O	62.4% (inactive)
CCN(CC)C1Oc2cc3c(cc2C(c2ccc(OC)cc2)C1C)OCO3 (stereo not given)	85.3% (active)
COc1ccc(C2C3CCCC(C(c4ccc(OC)cc4)N2C)C32NC(=O)NC2=O)cc1 (stereo not given)	97.6% (active)
Clc1ccc(SSc2ccc(Cl)cn2)nc1	81.1% (active)
CN=c1sc2c(n1C)C(=O)c1ccccc1C2=O	80.8% (active)
O=C(Nc1cccc(Cl)c1)OCCOC(=O)Nc1cccc(Cl)c1	98.9% (active)
O=[N+]([O-])c1ccc2c(c1)Cc1cc(Cl)ccc1-2	46.1% (inactive)
Cc1c(-c2ccccc2)ccnc1/C=N/NC(=S)NCCc1ccccc1	74% (active)
O=C(O)CCC(=O)NCCNC(=O)CC(=O)O	9% (inactive)
Cc1cc2c(cc1S(=O)(=O)O)C1C(C3C2C2(Cl)C(Cl)=C(Cl)C3(Cl)C2(Cl)Cl)C2(Cl)C(Cl)=C(Cl)C1(Cl)C2(Cl)Cl (stereo not given)	79.2% (active)
O=C1/C(=C/c2ccccc2)CNC/C1=C\c1ccccc1	99.2% (active)
Cc1ccc2c(c1)-c1cc(C)ccc1C2(O)c1ccccc1	99.2% (active)
CCCc1cc2c(cc1COc1ccccc1C(=O)O)OCO2	61.4% (inactive)

SMILES	growth inhibition
O=C1OC(c2ccc3c(c2)OCO3)Sc2ccccc21 (stereo not given)	25.8% (inactive)
Cc1cc(NC(=S)SCc2ccc(Cl)cc2)ccc1F	96.4% (active)
NC(=O)CC1CCC(c2ccccc2)CC1 (stereo not given)	41.8% (inactive)
[O-]c1c2cc(-[n+]3c(-c4ccccc4)cc(-c4ccccc4)cc3-c3ccccc3)cc1CO[C@@H](c1ccccc1)[C@H](c1ccccc1)OCc1cccc(n1)CO[C@@H](c1ccccc1)[C@H](c1ccccc1)OC2	86.7% (active)
OCCN(CCO)c1cc(/C=C/c2ccnc3ccccc23)nc2ccccc12	53.4% (inactive)
COC(=O)C(Cc1cccc(O)c1)NC(=O)C(CC(=O)OCc1ccccc1)NC(=O)OCc1ccccc1 (stereo not given) (Cbz-Asp(OBn)-[mTyr]-OMe; configuration not given here)	80.9% (active)
COc1cc[c]([Sn]([c]2ccc(OC)cc2)([c]2ccc(OC)cc2)[c]2ccc(OC)cc2)cc1	78.8% (active)
COC(=O)CCCCCOS(=O)(=O)c1ccc(C)cc1	0.7% (inactive)
O=S(=O)(C#Cc1ccccc1)c1ccccc1	99% (active)
N#CC1(C#N)C(C#N)(C#N)C12CCCCCC2	99.2% (active)
CCOC(=O)/C(C)=N/Nc1cc(Cl)ccc1O	88.8% (active)
N/C(CC(=O)NOC(=O)c1ccccc1)=N/OC(=O)c1ccccc1	99.2% (active)
C/C(=N\NC(=S)N1CCC(C)CC1)c1ncccn1	98.9% (active)
Cc1ccc(S(=O)(=O)OCC(/C=N/NC(N)=O)OCOC(C)/C=N/NC(N)=O)cc1 (stereo not given)	19.1% (inactive)
CN1COc2c(Cl)cc(Cl)cc2C1	42.5% (inactive)
c1ccc2cc3c(cc2c1)Nc1c2ccccc2nc2cccc-3c12	89.8% (active)
CCCCN(CCCC)S(=O)(=O)c1ccccc1	79% (active)
Cc1cccc(N2C(c3ccccc3)c3ccc(C)cc3NS2=O)c1 (stereo not given)	99.2% (active)
CN(C)c1ccc(/C=N/c2nc(-c3ccccc3)cs2)cc1	97.8% (active)
O=C1c2ccccc2-c2nc3ncccc3cc21	71.4% (active)
